High-throughput results as filed in PubChem.
BAZ2B block: blocks human BAZ2B. Potency, µM (titrated, usually from 114 µM), inactives show at the top dose activity change, negative = inhibition, actives largely listed as inhibitors. AlphaScreen BAZ2B-H3K14Ac peptide displacement. Q9UIF8. actives 4.4% (n = 360,000); note: % is set by controls: 0 for no effect and ±100 for the full control effect; nearly all actives have a fitted effect of over 60% in size
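AlphaScreen displacement of biotin-H3(5-23)K14Ac peptide (50 nM final) from BAZ2B (50 nM final) in PBS pH 7.4, 0.01% Tween-20; complex preformed 30 min RT, then compounds (top 110 uM) 30 min RT, beads 20 min dark.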
G9a block: inhibitors of human histone lysine methyltransferase G9a | Q96KQ7 | G9a H3K9 monomethylation, AlphaScreen, 2 h | Potency, µM (highest dose often 102 µM), without a hit: at the top dose activity, negative = inhibition, most hits filed as inhibitors | actives 8.8% (n = 350,000) | AID 504332; note: % is set by controls: 0 for no effect and ±100 for the full control effect; nearly all actives have a fitted effect of over 75% in size
Target sequence (Q96KQ7 913-1193 limits assumed): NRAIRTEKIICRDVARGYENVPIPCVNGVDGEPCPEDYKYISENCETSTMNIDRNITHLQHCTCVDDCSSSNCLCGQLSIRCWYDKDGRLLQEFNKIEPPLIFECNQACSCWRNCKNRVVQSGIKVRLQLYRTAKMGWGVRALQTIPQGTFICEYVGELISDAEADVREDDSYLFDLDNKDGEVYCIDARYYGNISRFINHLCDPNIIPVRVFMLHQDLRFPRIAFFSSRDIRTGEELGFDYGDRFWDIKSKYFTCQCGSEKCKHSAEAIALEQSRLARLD
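Signal arises when biotinylated H3K9 peptide, once monomethylated, bridges streptavidin donor and antibody-captured acceptor beads. Enzyme at 20 nM was preincubated 15 min with test compounds; peptide 500 nM and SAM 20 uM then reacted for 2 h.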
ALOX12 inh: blocks human arachidonate 12S-lipoxygenase; P18054; purified 12hLO, xylenol orange hydroperoxide absorbance; Potency, µM (doses to about 108 µM), without a hit: at the top dose activity change, negative = inhibition, most hits filed as inhibitors; actives 1.1% (n = 580,000); AID 1671190; note: % is set by controls: 0 for no effect and ±100 for the full control effect
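Hydroperoxide product was detected by ferrous iron/xylenol orange as the 573 to 405 nm absorbance ratio. Arachidonic acid at 40 uM (final) was turned over for 30 min at room temperature by 150 nM human 12hLO, pH 7.0 Hepes buffer, after 15 min compound preincubation.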
JMJD2A Tudor inh: inhibitors of human JMJD2A Tudor domain. O75164. AlphaScreen JMJD2A-Tudor / H3K4me3 peptide binding. Potency, µM (series often up to 114 µM), without a hit: at the top dose activity change, negative = inhibition, usual class: inhibitors. actives 4.4% (n = 390,000). AID 504339; note: % is set by controls: 0 for no effect and ±100 for the full control effect; nearly all actives have a fitted effect of over 50% in size
HP1b chromo inh: inhibitors of HP1-beta chromodomain binding to methylated histone tails | P83916 | AlphaScreen HP1-beta / biotin-H3K9me3 peptide binding | Potency, µM (highest dose often 114 µM), for inactives: top-dose activity change, negative = inhibition, hits mostly inhibitors | actives 0.56% (n = 390,000); note: nearly all actives have a fitted effect of over 70% in size
Target sequence (P83916 whole entry, looked up): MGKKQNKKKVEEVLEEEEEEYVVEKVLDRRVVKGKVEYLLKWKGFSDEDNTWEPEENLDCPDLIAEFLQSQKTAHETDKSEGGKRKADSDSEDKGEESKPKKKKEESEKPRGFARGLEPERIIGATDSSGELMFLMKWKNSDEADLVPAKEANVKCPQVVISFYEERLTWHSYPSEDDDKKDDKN
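AlphaScreen: HP1-beta (50 nM) preformed 30 min with biotin-H3(1-18)K9me3 peptide (50 nM) in PBS pH 7.4, 0.01% Tween-20. Compound added for 30 min at RT, then streptavidin donor/nickel chelate acceptor beads (10 ug/mL) for 30 min.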
PLK1 PBD block: PLK1 (human) polo-box domain binding inhibition | P53350 | Plk1 PBD binding of FITC phosphopeptide, fluorescence polarization | Potency, µM, for the others: max response, negative = inhibition, most hits filed as inhibitors | actives 2.8% (n = 360,000); note: series mostly up to about 57 µM; % is set by controls: 0 for no effect and ±100 for the full control effect; nearly all actives have a fitted effect of over 65% in size
* marks the source's active call; other numbers are inactive results; ? = inconclusive; nt = no result shown; [ ] = remark or other dose. Sampled rows, rich in hits. Any-hit rate of the full collection: about 9%. Calls come from the whole dose curve; as a rule, active = well fitted curve in the direction sought with a large enough effect; inconclusive = small, poorly fitted or top-dose-only effect, or another doubt; inactive = no such curve, though single readings can be large; an effect the other way counts as inactive or inconclusive. Potency is the fitted concentration of half-maximal effect.

SMILES	BAZ2B block	G9a block	ALOX12 inh	JMJD2A Tudor inh	HP1b chromo inh	PLK1 PBD block
O=C(O/N=C\c1ccc(N2CCCCC2)c([N+](=O)[O-])c1)c1ccc(Cl)cc1Cl	?	40µM*	0%	?	?	-9%
COc1cc(/C=C2\SC(=S)N(CC(=O)Nc3ccc(O)cc3)C2=O)cc(OC)c1OC	-14%	9%	-18%	-5%	38%	-3%
Nc1nnc(Cc2c[nH]c3ccccc23)s1	-6%	45µM*	-11%	-22%	18%	-10%
O=C(NCc1ccc(F)cc1)C1CCN(S(=O)(=O)c2ccc(Cl)cc2)CC1	5%	-10%	10%	-6%	8%	-15%
Cc1cc2cc(OCC(=O)O)ccc2n1C	-26%	10%[59 µM]	-7%	-16%	21%	-1%
CCC(CC)=N/N=C/c1c(O)n(CC)c2cc(C3=NNC(=O)CC3)ccc12	-28%	3.5µM*	0%	-22%	27%	5%
Nc1c(C(=O)Nc2ccc(Cl)c(C(=O)O)c2)sc2nc3c(cc12)CCCC3	-15%	45µM*	-9%	-2%	44%	-10%
Cc1noc2c(N(C)C)cc(-c3cccc(C(F)(F)F)c3)nc12	nt	nt	2%[176 µM]	nt	nt	nt
CCOC(=O)C1(Cc2ccccc2)CCCN(C(=O)c2cnn(CC)c2)C1 (stereo not drawn)	-20%	29%	-26%	-34%	19%	24µM*
CCOC(=O)c1sc(C)nc1C1CCN(C(=O)OCC)CC1	-6%	45µM*	-7%	2%	-8%	?
CCOc1ccccc1N1CCN(C/C=C/c2ccc(N(C)C)cc2)CC1	5.6µM*	10µM*	?	5.6µM*	25µM*	0%
CC(=O)NC1C(=O)N(CCN2CCOCC2)c2ccc(C)cc21 (stereo not drawn)	5µM*	20µM*	nt	7.1µM*	?	-15%
CC(C)NCC(O)COCc1ccc(Cl)cc1 (stereo not drawn)	nt	-2%[59 µM]	-16%	5%	28%	-4%
O=C(/C=C/c1ccncc1)NCCc1ccc(F)cc1	nt	nt	-2%	nt	nt	nt
C/C(=N\Nc1cccc(Cl)c1)c1ccncc1	?	?	18µM*	-35%	49%	-4%
Cn1cnnc1SCC(=O)c1ccco1	-3%	45µM*	-33%[57.4 µM]	-5%	57%	-24%
CNc1nc(-c2ccc3c(c2)CCN3C(=O)c2ccc(F)cc2)cs1	?	32µM*	7%	-27%	9%	-24%
Cc1cc(C)c(OCC(=O)N(C)CC(=O)Nc2ccc(N3CCOCC3)cc2)c(C)c1	-34%	?	1%	-19%	10%	9%
Cc1ccc(N(C(C)C(=O)Nc2ccc3c(c2)OCO3)S(C)(=O)=O)cc1 (stereo not drawn)	-30%	-33%[59 µM]	0%	?	-26%	3µM*
COc1ccc(N2CCN(Cc3nc4c(c(=O)[nH]c(=O)n4C)n3Cc3ccccc3C)CC2)cc1	-23%	28µM*	?	-4%	19%	nt
CSc1oc(-c2ccccc2)nc1S(=O)(=O)c1ccc(C)cc1	-23%	56µM*	-9%	-6%	72%	0%
CCc1cccc(CC)c1NC(=O)COc1ncnc2ccccc12	nt	nt	8%	nt	nt	nt
CSc1nc(N(C)CCO)c2sc3nc(-c4ccco4)c4c(c3c2n1)CCC4	50µM*	15%[0.0925 µM]	nt	25µM*	-60%	24µM*
Clc1ccc(OCCn2ccnc2)c(Cl)c1	50µM*	?	-20%	3.5µM*	?	-4%
COc1ccc(N2CC(C)Cn3c2nc2c3c(=O)n(Cc3ccc(F)cc3)c(=O)n2C)c(OC)c1 (stereo not drawn)	?	?	-7%	-20%[57.1 µM]	-22%	-1%
SMILES	BAZ2B block	G9a block	ALOX12 inh	JMJD2A Tudor inh	HP1b chromo inh	PLK1 PBD block
CCN(CC)C(=O)C(=O)N/N=C(\C)CCc1ccccc1	nt	nt	11%	nt	nt	nt
OCCCN(Cc1ccccc1)C1CC1	nt	nt	-1%	nt	nt	nt
CC(NCc1cccc(C#N)c1)c1ccccc1Br (stereo not drawn)	nt	nt	10%	nt	nt	nt
CCCN(CCC)C(=O)c1nn(Cc2ccccc2)c(=O)c2ccccc12	nt	nt	27%	nt	nt	nt
c1ccc(-c2nnc(-c3ccco3)n2-c2ccccc2)cc1	-7%	-39%[59 µM]	-7%	-29%	7%	0%
COc1cccc2cc(/C=C/C(=O)c3ccc(C)o3)oc12	nt	nt	-35%	nt	nt	nt
COc1ccc(NC(=O)/C(Cl)=C(/Cl)S(=O)Cc2ccccc2)cn1 (stereo not drawn)	10%	11µM*	?	-9%	49%	2.1µM*
CSCCC(NC(=O)/C(=C/c1ccco1)NC(=O)c1ccco1)C(=O)O (stereo not drawn)	nt	nt	3%	40µM*	16%	-20%
COc1ccccc1NC(=O)CCc1nc2ccccc2s1	-12%	1%	12%	20µM*	1%	21µM*
CCOc1cccc2sc(N(CCN(C)C)C(=O)c3ccc4c(c3)OCCO4)nc12	-32%	-47%	?	-24%	-5%	0%
COc1cc(OC)c2cc[nH]c2c1	-36%	12%	1%	-35%	2%	5%
Cc1nn(CCO)cc1CN1CCN(C(=O)c2cc[nH]c2)CC(O)C1 (stereo not drawn)	nt	nt	13%	nt	nt	nt
Cc1ccc(-c2cnc(SCCNC(=O)c3ccco3)[nH]2)cc1	-34%	45µM*	-7%	-21%	0%	-1%
Cc1ccc(CNS(=O)(=O)c2ccc(C(F)(F)F)cc2)n1C	?	45µM*	?	-27%	23%	-16%
COc1cc(OC)c(NC(=O)c2cnn(-c3cccc(Cl)c3C)c2C2CCN(C(=O)OC(C)(C)C)CC2)cc1Cl	-1%[57.1 µM]	-5%[59 µM]	-17%	-14%	28%	nt
COc1ccc(NC(=O)CN2C(=O)c3ccccc3S2(=O)=O)cc1S(=O)(=O)N1CCOCC1	8%	50µM*	-18%	-12%	17%	0%
N#Cc1c(NC(=S)NC(=O)c2ccccc2)sc2c1CCC2	-31%	2.8µM*	?	45µM*	-3%	?
O=C(NC1CC2CCC(C1)N2Cc1ccccc1)c1cccc(F)c1 (stereo not drawn)	6%	-1%	14%	-6%	15%	-14%
COc1ccc(C/C(C)=N/NS(=O)(=O)c2ccc(Br)cc2)cc1	3%	25µM*	?	-17%	30%	?
COc1cccc(C(=O)NCCS(=O)(=O)NCc2ccccn2)c1	-3%	?	-13%	2.5µM*	-2%	-8%
COc1ccccc1C1C([N+](=O)[O-])=CC([N+](=O)[O-])=CN1C (stereo not drawn)	6%	?	-16%	8%	47%	17%
COc1ccc(-n2c(=S)[nH]c3ccccc32)cc1	?	3.5µM*	28µM*	40µM*	3%	?
Cc1ccc(-c2csc(/C=C/c3cccc(O)c3)n2)cc1	nt	nt	7.1µM*	nt	nt	nt
O=C(Nc1ccc2nn(-c3ccccc3)nc2c1)c1ccc(-c2cccc(Cl)c2)o1	-15%	14µM*	-18%	-22%	84%	nt
COc1ccc(N2CCN(CC(=O)c3c[nH]c4ccccc34)CC2)cc1	9%	5%	45%	-7%	4%	-7%
CCCN1CCN(CCNC(=O)c2cn3ccnc(-c4ccc(OC)cc4)c3n2)CC1	nt	nt	4%	nt	nt	nt
O=C(O)CCn1nnc(-c2ccccc2)n1	-16%	-38%	-10%	-18%[11.4 µM]	-7%	21µM*
